Laboratory results published in the supplement of paper PMC12350171.
Counter-ions that a name gives are not always drawn. Values without a mark were called inactive.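 The calls were made as follows: active = normalised median growth AUC below 0.1 of DMSO control; inactive = AUC 0.1 or higher.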

Experiments:
Assay in all cases: growth AUC normalised to DMSO control (median) (fraction of control); higher = less growth inhibition, active = hit call of the paper
Conditions in all cases: 20 µM
P. vulgatus RND KO = tested on: P. vulgatus RND KO
Procedure, shortened: (§1)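 In 96-well plates of mGAM seeded at OD578 0.01, strains that had been passaged twice overnight without oxygen were exposed to approved-drug library compounds at 20 μM with 1% DMSO. Hourly OD578 readings were taken for 24 h in an anaerobic incubator. The trapezoidal-rule area under the curve, with curves truncated at entry into stationary phase, was expressed relative to same-plate vehicle wells as the median of three biological replicates.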

P. vulgatus WT = tested on: P. vulgatus WT
Procedure, shortened: as §1

[1] = tested on: S. enterica typhimurium WT
Procedure, shortened: as §1

[2] = tested on: S. enterica typhimurium tolC KO
Procedure, shortened: as §1
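Also: active when median AUC fell below 0.1.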

Row | Structure (SMILES) | growth AUC normalised to DMSO control (P. vulgatus RND KO) | growth AUC normalised to DMSO control (P. vulgatus WT) | growth AUC normalised to DMSO control [1] | growth AUC normalised to DMSO control [2]
1 | C[C@@H](O)[C@H]1C(=O)N2C(C(=O)O)=C(S[C@@H]3CN[C@H](CNS(N)(=O)=O)C3)[C@H](C)[C@H]12 [Doripenem monohydrate] | 0.00779 (active) | 0.00747 (active) | 0.00575 (active) | 0.00595 (active)
2 | COc1ccc(CN2CCN(C(c3ccc(F)cc3)c3ccc(F)cc3)CC2)c(OC)c1OC [Lomerizine dihydrochloride] | 0.997 | 0.986 | 1.01 | 0.978
3 | O=C(O)Cc1csc(-c2ccc(Cl)cc2)n1 [Fenclozic acid] | 1.01 | 1.03 | 1.01 | 0.98
4 | CC(=O)NS(=O)(=O)c1ccc(NC(=O)c2ccccc2C(=O)O)cc1 [Phthalylsulfacetamide] | 0.999 | 0.997 | 1 | 1
5 | CC(=O)Oc1ccccc1C(=O)Nc1ncc([N+](=O)[O-])s1 [Nitazoxanide] | 0.0128 (active) | 0.0145 (active) | 0.922 | 0.414
6 | CC(=O)Nc1ccc(C(=O)O)cc1 [Acedoben] | 0.997 | 1.01 | 1 | 0.997
7 | CC(C(=O)O)c1ccc2c(c1)CC(=O)c1ccccc1S2 (centres undefined) [Zaltoprofen] | 1.02 | 1.01 | 0.998 | 0.978
8 | Cc1cc(C#N)cc(C)c1Oc1nc(Nc2ccc(C#N)cc2)nc(N)c1Br [Etravirine] | 1.03 | 1.02 | 1.01 | 1.01
9 | COc1cc2/c(=N/c3ccc(Br)cc3F)nc[nH]c2cc1OCC1CCN(C)CC1 [Vandetanib] | 1.1 | 1.08 | 1.02 | 1.01
10 | COc1cccc(CCc2ccccc2OCC(CN(C)C)OC(=O)CCC(=O)O)c1 (centres undefined) [Sarpogrelate hydrochloride] | 1.03 | 1.05 | 1 | 0.988
11 | CCCCc1ncc(/C=C(\Cc2cccs2)C(=O)O)n1Cc1ccc(C(=O)O)cc1 [Eprosartan mesylate] | 1.02 | 1.02 | 1.01 | 1
12 | Cc1cc(NS(=O)(=O)c2ccc(N)cc2)nc(C)n1 [Sulfisomidine] | 1.03 | 1.03 | 1 | 0.995
13 | N=c1ccn2c(n1)O[C@H]1[C@H](O)[C@@H](CO)O[C@H]12 [Ancitabine hydrochloride] | 0.971 | 0.978 | 1.01 | 0.991
14 | CC(C)C(=O)OCC(=O)[C@@]12O[C@H](C3CCCCC3)O[C@@H]1C[C@H]1[C@@H]3CCC4=CC(=O)C=C[C@]4(C)[C@H]3[C@@H](O)C[C@@]12C [Ciclesonide] | 1.02 | 1.02 | 1.01 | 1.01
15 | CCOC(=O)[C@H](CCc1ccccc1)N[C@@H](C)C(=O)N1C(=O)N(C)C[C@H]1C(=O)O [Imidapril hydrochloride] | 1.01 | 1 | 1.02 | 1
16 | COc1cc(/C=C/C(=O)N2CCN(CC(=O)N3CCCC3)CC2)cc(OC)c1OC [Cinepazide maleate] | 1.04 | 1.08 | 1.01 | 1.01

Row | Structure (SMILES) | growth AUC normalised to DMSO control (P. vulgatus RND KO) | growth AUC normalised to DMSO control (P. vulgatus WT) | growth AUC normalised to DMSO control [1] | growth AUC normalised to DMSO control [2]
17 | O=C(O)c1cc(=O)c2ccccc2o1 [Chromocarb] | 0.981 | 1 | 0.998 | 1
18 | CC(C)c1nc(CN(C)C(=O)N[C@H](C(=O)N[C@@H](Cc2ccccc2)C[C@H](O)[C@H](Cc2ccccc2)NC(=O)OCc2cncs2)C(C)C)cs1 [Ritonavir] | 1.04 | 1.04 | 0.998 | 0.97
19 | CO/N=C(\C(=O)N[C@@H]1C(=O)N2C(C(=O)[O-])=C(C[n+]3cccc4c3CCC4)CS[C@H]12)c1csc(N)n1 [Cefpirome sulfate] | 0.0131 (active) | 0.00672 (active) | 0.00453 (active) | 0.00385 (active)
20 | CN1CCC[C@@H]1Cc1c[nH]c2ccc(CCS(=O)(=O)c3ccccc3)cc12 [Eletriptan] | 1.04 | 1.05 | 0.987 | 0.958
21 | COC(=O)C1=C(C)NC(C)=C(C(=O)OC2CCCN(Cc3ccccc3)C2)C1c1cccc([N+](=O)[O-])c1 (centres undefined) [Benidipine hydrochloride] | 1.01 | 0.968 | 0.993 | 0.961
22 | Cc1ccccc1C(=O)Nc1ccc(C(=O)N2CCCC(O)c3cc(Cl)ccc32)c(C)c1 (centres undefined) [Tolvaptan] | 0.919 | 0.928 | 0.993 | 0.94
23 | O=c1[nH]c(=O)n(C2CCCO2)cc1F (centres undefined) [Tegafur] | 1 | 1.01 | 1 | 0.999
24 | NC(=O)Cc1cccc(C(=O)c2ccccc2)c1N [Nepafenac] | 1.03 | 1.01 | 0.996 | 1.02
25 | CCCCCCCCCCCCCCCCCCCCCC(=O)Nc1ccn([C@@H]2O[C@H](CO)[C@@H](O)[C@@H]2O)c(=O)n1 [Enocitabine] | 1.01 | 1.04 | 1.01 | 1
26 | Cc1c(O)cccc1C(=O)N[C@@H](CSc1ccccc1)[C@H](O)CN1C[C@H]2CCCC[C@H]2C[C@H]1C(=O)NC(C)(C)C [Nelfinavir mesylate] | 0.912 | 0.954 | 1 | 0.962
27 | Nc1cccc2c1C(=O)N(C1CCC(=O)NC1=O)C2=O (centres undefined) [Pomalidomide] | 1.06 | 1.09 | 1.02 | 0.983
28 | Cn1c(NCCN(CCO)CCCc2ccc([N+](=O)[O-])cc2)cc(=O)n(C)c1=O [Nifekalant] | 1.06 | 1.03 | 1.02 | 1
29 | COc1cccc2c1C(=O)c1c(O)c3c(c(O)c1C2=O)C[C@@](O)(C(=O)CO)C[C@@H]3O[C@H]1C[C@H](N)[C@@H](O)[C@H](C)O1 [Epirubicin hydrochloride] | 1.02 | 0.961 | 1 | 0.0212 (active)
30 | Cc1ccc(Nc2c(F)cccc2Cl)c(CC(=O)O)c1 [Lumiracoxib] | 0.985 | 1.01 | 1 | 1
31 | Cc1onc(-c2ccccc2)c1-c1ccc(S(N)(=O)=O)cc1 [Valdecoxib] | 0.981 | 0.993 | 1 | 0.983
